The values below come from PubChem BioAssay (NCATS).

Results filed as inconclusive are left out. Where a call stands in place of a potency, no number is given. Active and inactive are the calls of the source. Calls come from the whole dose curve; as a rule, active = well fitted inhibition curve with a large enough effect; inconclusive = small, poorly fitted or top-dose-only effect; inactive = flat fitted curve, though single readings scatter.
Potency is the fitted concentration of half-maximal effect.

In the first experiment the target is Ubiquitin carboxyl-terminal hydrolase 1 (Homo sapiens) (UniProt O94782). Description: Inhibitors of USP1/UAF1: Pilot qHTS (AID 504865). Note: nearly all actives have a fitted effect of over 35% in size. Conditions: purified USP1/UAF1, Ub-rhodamine cleavage fluorescence; series mostly up to 114 µM. In a few lines: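 USP1/UAF1 complex (1nM) preincubated with compound 15 min at room temperature, then Ub-Rho substrate (150nM final) added. Fluorescence read kinetically at 480/540 nm, 6 reads every 60 seconds. Buffer: 50mM HEPES pH 7.8, 0.5mM EDTA, 0.1 mg/ml BSA, 1mM TCEP, 0.01% Tween-20.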
Sequence of Ubiquitin carboxyl-terminal hydrolase 1 (Homo sapiens) (O94782 whole entry, looked up): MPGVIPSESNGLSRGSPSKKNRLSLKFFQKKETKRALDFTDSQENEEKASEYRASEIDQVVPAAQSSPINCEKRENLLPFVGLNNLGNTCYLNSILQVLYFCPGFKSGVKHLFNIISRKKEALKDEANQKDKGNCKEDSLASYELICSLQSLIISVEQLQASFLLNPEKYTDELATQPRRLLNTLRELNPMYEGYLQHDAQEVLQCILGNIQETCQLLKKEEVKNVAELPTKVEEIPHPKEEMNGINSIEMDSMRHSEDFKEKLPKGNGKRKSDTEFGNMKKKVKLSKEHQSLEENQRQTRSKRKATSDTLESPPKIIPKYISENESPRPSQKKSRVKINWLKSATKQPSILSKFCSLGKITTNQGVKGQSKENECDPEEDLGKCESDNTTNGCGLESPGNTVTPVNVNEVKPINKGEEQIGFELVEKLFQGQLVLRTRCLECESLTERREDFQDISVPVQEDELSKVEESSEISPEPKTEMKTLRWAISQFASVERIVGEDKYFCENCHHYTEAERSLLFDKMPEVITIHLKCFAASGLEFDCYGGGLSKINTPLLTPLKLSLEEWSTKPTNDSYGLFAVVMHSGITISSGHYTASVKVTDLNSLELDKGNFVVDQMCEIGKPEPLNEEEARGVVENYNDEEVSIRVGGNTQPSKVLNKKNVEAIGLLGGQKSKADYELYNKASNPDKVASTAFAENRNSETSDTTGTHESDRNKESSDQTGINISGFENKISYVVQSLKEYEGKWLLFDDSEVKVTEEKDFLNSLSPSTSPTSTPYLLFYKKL
On the technique in general: qHTS replaces the single test concentration by a dilution series.
Regarding `Cc1cc(C)cc(C(=O)N(C)[C@H](Cc2ccc(-c3ccccc3)cc2)C(=O)N[C@@H](Cc2c[nH]c3ccccc23)C(=O)O)c1`, the Potency is 79.4 µM (active).

As for `CC(C)=CCCC1(C)C=Cc2c(O)c3c(c(CC=C(C)C)c2O1)OC12C(=CCCC1C(C)(C)O[C@@]2(C/C=C(\C)C(=O)O)C(=O)O)C3=O` (some centres undefined), the Potency was 79.4 µM (active).

For `CCOc1nc2cccc(C(=O)OC(C)OC(=O)OC3CCCCC3)c2n1Cc1ccc(-c2ccccc2-c2nn[nH]n2)cc1` (centres undefined), the Potency is 22.4 µM (active).

In the next experiment the test system is Zika virus NS2B-NS3 protease (linked construct). Description: Confirmatory screen NINDS AMC qHTS for Zika virus inhibitors (AID 1347152). Note: nearly all actives have a fitted effect of over 70% in size. Conditions: Purified linked NS2B-NS3, AMC substrate fluorescence; series mostly up to 110 µM. The gist of the method: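 Purified NS2B-NS3 protease with NS2B hydrophilic domain linked to NS3 protease domain by flexible linker, 1 nM final in 10 mM Tris-HCl pH 8.0, 0.01% Tween 20. Compounds preincubated 15 min, room temperature; Bz-Nle-KRR-AMC 10 microM (Km 18.3 µM); 15-min fluorescence change, 4-parameter Hill fit.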
As for `O=S(=O)(N[C@H]1CO[C@H]2[C@@H]1OC[C@@H]2n1nnnc1-c1ccc2c(c1)OCO2)c1ccc2ccccc2c1`, the Potency result is “inactive”.

For `CC(=O)Oc1cc2c(c(C)c1OC(C)=O)CC=C1[C@@]2(C)CC[C@@]2(C)[C@H]3C[C@](C)(C(=O)O)CC[C@]3(C)CC[C@]12C`, the Potency is 19.2 µM (active).

Take `Clc1ccc(-c2nn3c(COc4cc(Cl)c(OCc5nnc6sc(-c7ccc(Cl)cc7)nn56)cc4Cl)nnc3s2)cc1`: the Potency was 20 µM (active). Same read-out and setting: the same measure for `C[C@@H](NC(=O)c1ccc(Cl)cc1)c1c(-c2ccc(F)cc2)noc1C(=O)O`: “inactive”; for `Cc1cc(C)cc(C(=O)N(C)[C@H](Cc2ccc(-c3ccccc3)cc2)C(=O)N[C@@H](Cc2c[nH]c3ccccc23)C(=O)O)c1`: 9.61 µM (active); for `O=C(OCC#CCSc1nnc(-c2ccc(Cl)cc2)o1)c1ccc(F)cc1`: “inactive”. In the case of `O=C(Nc1ccc(Oc2ccccc2)cc1)O[C@@H]1CO[C@H]2[C@@H]1OC[C@@H]2NS(=O)(=O)c1ccc2ccccc2c1`, the Potency result is “inactive”.

For `O=C(O)c1c(Sc2ccccc2)c2cc(Cl)ccc2n1Cc1ccc(Cl)cc1`, the Potency is 6.81 µM (active).

With `CCCCc1nn(-c2ccccc2C(F)(F)F)c(=O)n1Cc1ccc(-c2ccccc2S(=O)(=O)NC(=O)c2sccc2C)cc1`, the Potency was 24.1 µM (active). `O=C(O)c1ccc(-c2cccc(C(F)(F)F)c2)cc1`: the Potency entry is “inactive”. Take `COc1ccccc1-c1ccnc(N[C@H]2CO[C@H]3[C@@H]2OC[C@@H]3NS(=O)(=O)c2ccc3ccccc3c2)n1`: the Potency result was “inactive”. On the same count and under the same terms, the figure for `CCOc1nc2cccc(C(=O)OC(C)OC(=O)OC3CCCCC3)c2n1Cc1ccc(-c2ccccc2-c2nn[nH]n2)cc1` (centres undefined) is 12.1 µM (active). For the compound `O=C(O)c1cccc(-c2cccc(C(F)(F)F)c2)c1`, the Potency result was “inactive”. Regarding `C[S+](=O)([O-])c1ccc(OCC2CN(Cc3ccccc3)C(=O)c3c(ccnc3-c3ccc(OCC(=O)O)cc3)O2)cc1` (centres undefined), the Potency entry was “inactive”. On to `Clc1cc(OCc2nnc3sc(Cc4ccccc4)nn23)c(Cl)cc1OCc1nnc2sc(Cc3ccccc3)nn12`, for which the Potency was 12.6 µM (active).

`O=C(Nc1ccc(Oc2ccccc2)cc1)O[C@@H]1CO[C@H]2[C@@H]1OC[C@@H]2n1nnnc1-c1ccc(-c2ccccc2)cc1`: the Potency result is “inactive”.

In another experiment the test system is Zika virus NS2B-NS3 protease (unlinked complex). Description: Confirmatory screen GU AMC qHTS for Zika virus inhibitors (AID 1347153). Note: nearly all actives have a fitted effect of over 70% in size. The settings on record: Recombinant NS2B-NS3 protease, AMC substrate fluorescence; series mostly up to 111 µM. In a few lines: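 Unlinked enzyme 25 nM, Tris pH 8.0/0.01% Tween 20; cpd 15 min RT, dark; + AMC substrate 10 µM (Km 18.3 µM); 340/450 nm read at t0 and 15 min; % inhibition → 4-param fit.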
Turning to `O=S(=O)(N[C@H]1CO[C@H]2[C@@H]1OC[C@@H]2n1nnnc1-c1ccc2c(c1)OCO2)c1ccc2ccccc2c1`, the Potency entry is “inactive”. In the case of `COc1cc(O)c2c(=O)cc(-c3ccc(OC)c(-c4c(O)cc(O)c5c(=O)cc(-c6ccc(O)cc6)oc45)c3)oc2c1`, the Potency is 44.1 µM (active). Turning to `CC(=O)Oc1cc2c(c(C)c1OC(C)=O)CC=C1[C@@]2(C)CC[C@@]2(C)[C@H]3C[C@](C)(C(=O)O)CC[C@]3(C)CC[C@]12C`, the Potency was 21.5 µM (active). In the case of `Cc1c(-c2ccc(O)cc2)nn(-c2ccc(O)cc2)c1-c1ccc(OCCN2CCCCC2)cc1`, the Potency entry was “inactive”. For `Cc1cc(C)cc(C(=O)N(C)[C@H](Cc2ccc(-c3ccccc3)cc2)C(=O)N[C@@H](Cc2c[nH]c3ccccc23)C(=O)O)c1`, the Potency is 19.2 µM (active).

Take `O=C(OCC#CCSc1nnc(-c2ccc(Cl)cc2)o1)c1ccc(F)cc1`: the Potency entry is “inactive”. Take `O=C(Nc1ccc(Oc2ccccc2)cc1)O[C@@H]1CO[C@H]2[C@@H]1OC[C@@H]2NS(=O)(=O)c1ccc2ccccc2c1`: the Potency result was “inactive”.

As for `O=C(O)c1c(Sc2ccccc2)c2cc(Cl)ccc2n1Cc1ccc(Cl)cc1`, the Potency was 19.2 µM (active). For the compound `CCCCc1nn(-c2ccccc2C(F)(F)F)c(=O)n1Cc1ccc(-c2ccccc2S(=O)(=O)NC(=O)c2sccc2C)cc1`, the Potency is 21.5 µM (active). `C=NC(C(=O)N[C@H]1C(=O)N2C1SC(C)(C)C2C(=O)O)c1ccccc1` (some centres undefined): the Potency entry was “inactive”.

As for `CC(C)=CCCC1(C)C=Cc2c(O)c3c(c(CC=C(C)C)c2O1)OC12C(=CCCC1C(C)(C)O[C@@]2(C/C=C(\C)C(=O)O)C(=O)O)C3=O` (some centres undefined), the Potency is 19.2 µM (active). The same measure, in the same setting: the entry for `O=C(O)c1ccc(-c2cccc(C(F)(F)F)c2)cc1` is “inactive”.

Turning to `COc1ccccc1-c1ccnc(N[C@H]2CO[C@H]3[C@@H]2OC[C@@H]3NS(=O)(=O)c2ccc3ccccc3c2)n1`, the Potency result was “inactive”. On the same count and under the same terms, the entry for `CO[C@H]1C[C@@H](O[C@@H]2/C(C)=C/C[C@@H]3C[C@@H](C[C@]4(CC[C@H](C)[C@@H](C5CCCCC5)O4)O3)OC(=O)[C@@H]3C=C(C)/C(=N/O)[C@H]4OC/C(=C\C=C\[C@@H]2C)[C@]43O)O[C@@H](C)[C@H]1O` is “inactive”. Turning to `CCOc1nc2cccc(C(=O)OC(C)OC(=O)OC3CCCCC3)c2n1Cc1ccc(-c2ccccc2-c2nn[nH]n2)cc1` (centres undefined), the Potency was 17.1 µM (active). Regarding `CN(C)[C@@H]1C(=O)C(C(=O)NCN2CCCC2)=C(O)[C@@]2(O)C(=O)C3=C(O)c4c(O)cccc4[C@@](C)(O)[C@H]3C[C@@H]12`, the Potency was 9.61 µM (active). For the compound `O=C(O)c1cccc(-c2cccc(C(F)(F)F)c2)c1`, the Potency result is “inactive”. As to `C[S+](=O)([O-])c1ccc(OCC2CN(Cc3ccccc3)C(=O)c3c(ccnc3-c3ccc(OCC(=O)O)cc3)O2)cc1` (centres undefined), the Potency entry is “inactive”. Regarding `O=C(Nc1ccc(Oc2ccccc2)cc1)O[C@@H]1CO[C@H]2[C@@H]1OC[C@@H]2n1nnnc1-c1ccc(-c2ccccc2)cc1`, the Potency result is “inactive”. On to `O=C(O)c1cc(NCc2cc(O)ccc2O)ccc1O`, for which the Potency result is “inactive”.
